Results on 17 molecules are retold here after ChEMBL document CHEMBL1961873, “Compounds: GSK PKIS; Assays: Nanosyn kinase panel” (2012).

For experiment [1], the target named is T1, Muscle, skeletal receptor tyrosine-protein kinase (Homo sapiens) (UniProt O15146).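 Further: reported value is the mean percent inhibition of MuSK kinase.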
T1 sequence (whole entry): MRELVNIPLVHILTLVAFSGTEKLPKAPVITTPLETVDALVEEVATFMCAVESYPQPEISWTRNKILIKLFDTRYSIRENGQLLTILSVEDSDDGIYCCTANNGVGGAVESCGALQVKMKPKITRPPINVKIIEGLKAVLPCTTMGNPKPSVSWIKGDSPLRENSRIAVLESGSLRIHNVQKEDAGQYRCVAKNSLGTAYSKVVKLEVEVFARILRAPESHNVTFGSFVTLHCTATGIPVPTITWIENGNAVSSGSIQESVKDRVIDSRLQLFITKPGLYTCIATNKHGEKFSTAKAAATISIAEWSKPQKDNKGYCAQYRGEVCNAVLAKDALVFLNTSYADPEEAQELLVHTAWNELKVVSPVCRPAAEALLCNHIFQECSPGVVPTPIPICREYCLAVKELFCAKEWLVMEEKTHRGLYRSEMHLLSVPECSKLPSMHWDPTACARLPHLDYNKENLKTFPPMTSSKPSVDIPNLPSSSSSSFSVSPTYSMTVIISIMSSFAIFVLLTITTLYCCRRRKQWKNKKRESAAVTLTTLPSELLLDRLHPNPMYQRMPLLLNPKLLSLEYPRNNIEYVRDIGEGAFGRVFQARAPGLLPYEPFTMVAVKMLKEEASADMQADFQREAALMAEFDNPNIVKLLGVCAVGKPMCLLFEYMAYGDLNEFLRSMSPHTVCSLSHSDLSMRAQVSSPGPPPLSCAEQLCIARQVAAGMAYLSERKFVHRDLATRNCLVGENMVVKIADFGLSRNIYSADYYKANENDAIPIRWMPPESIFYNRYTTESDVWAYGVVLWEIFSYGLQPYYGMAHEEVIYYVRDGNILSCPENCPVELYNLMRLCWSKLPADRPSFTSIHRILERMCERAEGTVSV
As to conditions: at 1 µM.

Experiment [2] deals with Platelet-derived growth factor receptor alpha (Homo sapiens) (UniProt P16234). As to conditions: at 0.1 µM.
Sequence of Platelet-derived growth factor receptor alpha (Homo sapiens) (P16234 whole entry): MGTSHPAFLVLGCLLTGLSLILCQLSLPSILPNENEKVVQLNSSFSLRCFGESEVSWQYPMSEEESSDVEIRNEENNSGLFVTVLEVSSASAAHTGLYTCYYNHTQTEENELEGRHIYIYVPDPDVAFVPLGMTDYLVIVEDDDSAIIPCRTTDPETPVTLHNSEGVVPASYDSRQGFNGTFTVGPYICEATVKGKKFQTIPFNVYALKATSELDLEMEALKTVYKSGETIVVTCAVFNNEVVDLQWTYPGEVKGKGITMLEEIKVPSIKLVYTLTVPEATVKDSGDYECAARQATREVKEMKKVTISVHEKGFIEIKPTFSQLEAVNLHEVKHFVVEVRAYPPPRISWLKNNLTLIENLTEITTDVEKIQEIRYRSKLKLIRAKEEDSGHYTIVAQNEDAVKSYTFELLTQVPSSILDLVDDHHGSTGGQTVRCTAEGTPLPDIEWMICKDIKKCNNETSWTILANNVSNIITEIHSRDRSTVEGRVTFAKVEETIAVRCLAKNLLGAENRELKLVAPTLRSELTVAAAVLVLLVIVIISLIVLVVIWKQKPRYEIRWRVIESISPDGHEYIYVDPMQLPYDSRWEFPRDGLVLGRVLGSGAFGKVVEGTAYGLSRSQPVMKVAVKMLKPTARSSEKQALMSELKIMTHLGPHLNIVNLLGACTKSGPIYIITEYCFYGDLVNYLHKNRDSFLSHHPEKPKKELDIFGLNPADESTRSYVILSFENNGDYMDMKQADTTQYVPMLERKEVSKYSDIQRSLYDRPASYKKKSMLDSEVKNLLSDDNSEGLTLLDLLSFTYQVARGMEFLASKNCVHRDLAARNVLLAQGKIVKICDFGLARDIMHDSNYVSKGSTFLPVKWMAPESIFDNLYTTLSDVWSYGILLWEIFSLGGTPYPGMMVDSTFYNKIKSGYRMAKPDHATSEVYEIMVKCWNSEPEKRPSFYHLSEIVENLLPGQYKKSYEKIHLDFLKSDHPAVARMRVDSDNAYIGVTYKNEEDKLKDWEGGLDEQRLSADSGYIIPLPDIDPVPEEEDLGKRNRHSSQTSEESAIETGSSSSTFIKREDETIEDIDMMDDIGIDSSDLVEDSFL
Experiment [3] has the same target. As to conditions: at 1 µM.
Experiment [4] concerns Platelet-derived growth factor receptor alpha (Homo sapiens), P16234 [D842V]. As to conditions: at 0.1 µM.
Sequence of Platelet-derived growth factor receptor alpha (Homo sapiens), P16234 [D842V] (P16234 whole entry D842V): as the sequence (P16234 whole entry) above, with D842V counted along it
The test system is the same in experiment [5]. As to conditions: at 1 µM.
Experiment [6] relates to Platelet-derived growth factor receptor alpha (Homo sapiens), P16234 [T674I]. As to conditions: at 0.1 µM.
Sequence of Platelet-derived growth factor receptor alpha (Homo sapiens), P16234 [T674I] (P16234 whole entry T674I): as the sequence (P16234 whole entry) above, with T674I counted along it
Experiment [7] shares this test system. As to conditions: at 1 µM.
Experiment [8] concerns Platelet-derived growth factor receptor alpha (Homo sapiens), P16234 [V561D]. As to conditions: at 0.1 µM.
Sequence of Platelet-derived growth factor receptor alpha (Homo sapiens), P16234 [V561D] (P16234 whole entry V561D): as the sequence (P16234 whole entry) above, with V561D counted along it
For experiment [9] the test system is unchanged. As to conditions: at 1 µM.
Experiment [10] deals with Platelet-derived growth factor receptor beta (Homo sapiens) (UniProt P09619). As to conditions: at 0.1 µM.
Sequence of Platelet-derived growth factor receptor beta (Homo sapiens) (P09619 whole entry): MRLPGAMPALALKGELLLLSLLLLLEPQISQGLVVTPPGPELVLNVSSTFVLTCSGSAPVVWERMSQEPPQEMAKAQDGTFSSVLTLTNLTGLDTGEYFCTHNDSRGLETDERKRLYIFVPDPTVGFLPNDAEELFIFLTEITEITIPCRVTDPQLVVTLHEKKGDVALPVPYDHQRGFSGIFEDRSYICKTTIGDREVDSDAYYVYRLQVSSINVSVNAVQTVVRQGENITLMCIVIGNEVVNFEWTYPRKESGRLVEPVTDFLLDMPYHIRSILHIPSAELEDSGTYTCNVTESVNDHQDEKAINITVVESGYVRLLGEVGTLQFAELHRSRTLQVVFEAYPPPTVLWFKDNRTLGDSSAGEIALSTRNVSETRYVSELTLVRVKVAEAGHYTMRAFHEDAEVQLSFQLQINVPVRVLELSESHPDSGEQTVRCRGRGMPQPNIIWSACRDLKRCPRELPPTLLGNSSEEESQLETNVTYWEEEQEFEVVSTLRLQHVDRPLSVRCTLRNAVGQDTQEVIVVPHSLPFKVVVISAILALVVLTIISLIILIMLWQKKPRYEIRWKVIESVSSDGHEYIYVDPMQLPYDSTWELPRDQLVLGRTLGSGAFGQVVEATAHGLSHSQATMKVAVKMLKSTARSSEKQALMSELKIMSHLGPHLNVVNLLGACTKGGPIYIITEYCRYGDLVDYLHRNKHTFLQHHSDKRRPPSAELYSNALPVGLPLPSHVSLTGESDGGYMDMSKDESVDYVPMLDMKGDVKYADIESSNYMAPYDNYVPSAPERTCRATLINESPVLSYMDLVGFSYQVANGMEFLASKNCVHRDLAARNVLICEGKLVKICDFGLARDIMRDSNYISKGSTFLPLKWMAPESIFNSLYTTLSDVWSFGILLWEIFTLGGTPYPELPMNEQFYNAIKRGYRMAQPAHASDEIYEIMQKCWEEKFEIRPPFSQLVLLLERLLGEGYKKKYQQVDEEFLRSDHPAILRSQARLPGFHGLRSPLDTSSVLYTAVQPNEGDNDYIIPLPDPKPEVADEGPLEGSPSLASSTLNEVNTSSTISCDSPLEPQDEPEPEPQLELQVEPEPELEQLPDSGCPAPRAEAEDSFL

What is called inhibition is the change of the read-out against control, counted positive when it falls. As for `Cc1ccc2c(-c3ccnc(Nc4ccc5c(c4)OCCO5)n3)c(-c3ccc(C(F)(F)F)cc3)nn2n1`, the inhibition in experiment [1] was -5.36%; in experiment [2], 3.02%; in experiment [3], 9.11%; in experiment [4] it was 2.16%; in experiment [5], 3.64%; in experiment [6], 2.93%. Further, the inhibition turned out to be 2.96% in [7], 1.97% in [8], 4.53% in [9] and 2.08% in experiment [10].

Take `NS(=O)(=O)c1ccc(NC=C2C(=O)Nc3ccc4ncsc4c32)cc1`: the inhibition stood at 73% in experiment [1]; 69.8% in [2]; 91.4% in [3]; 75.9% in experiment [4]; 95% in experiment [5]; 29.3% in [6]. Further, the inhibition is 90% in experiment [7], 68% in [8], 94.9% in experiment [9] and 73.2% in experiment [10].

Turning to `COC(=O)c1cncc(/C=C/c2c(C)cc(O)cc2C)c1`, the inhibition in experiment [1] was 3.88%; in experiment [2], 14.8%; in experiment [3], 42.8%; in [4] it was 0.7%; in [5], 7.7%; in experiment [6] it was 3.58%. The inhibition in experiment [7] was 6.85%; in experiment [8], 27%; in experiment [9] it was 54.8%; in [10], 9.77%.

With `Cc1ccc2c(c1)/C(=N/Nc1ccc(S(N)(=O)=O)cc1)C(=O)N2`, the inhibition in experiment [1] was found to be 16.2%; in experiment [2], 12.2%; in [3], 37.7%; in experiment [4] it was 2.85%; in experiment [5] it was 13.1%; in experiment [6], 11.5%. For the same molecule, the inhibition amounted to 70.2% in experiment [7], 21.8% in [8], 52.3% in experiment [9] and 8.12% in [10].

With `COC(=O)Nc1nc2cc(Oc3ccc(NC(=O)Nc4cccc(Br)c4)cc3)ccc2[nH]1`, the inhibition turned out to be 49.3% in experiment [1]; 75.2% in experiment [2]; 87.4% in experiment [3]; 5.64% in experiment [4]; 13.8% in [5]; 83.8% in [6]. The inhibition in [7] was found to be 98.1%; in [8], 84%; in experiment [9], 94.6%; in [10], 17.4%.

For `CC(C)c1ccc2c(c1)NC(=O)/C2=N/Nc1ccc(S(N)(=O)=O)cc1`, the inhibition in [1] came to 3.81%; in experiment [2] it was 6.3%; in experiment [3] it was 34.2%; in experiment [4] it was 1.62%; in experiment [5], 17.2%; in [6], 6.18%. Also, the inhibition in experiment [7] came out at 48.9%; in [8], 21.5%; in [9] it was 52.3%; in experiment [10], 4.34%.

As for `NS(=O)(=O)c1cccc(Nc2cc(-c3ccc(F)cc3)n[nH]2)c1`, the inhibition in experiment [1] amounted to 13.7%; in experiment [2] it was 12.7%; in [3] it was 36.1%; in [4] it was 3.21%; in experiment [5] it was 16.6%; in experiment [6], 9.3%. Moreover, the inhibition in [7] is 43%; in [8] it was 29.1%; in experiment [9], 50.8%; in [10], 12.7%.

As to `CN1CCN(C(=O)c2ccc(NC(=O)Nc3ccc(N(C)c4ccnc(Nc5ccc(CS(C)(=O)=O)cc5)n4)cc3)cc2)CC1`, the inhibition in [1] was 38.9%; in experiment [2], 59.9%; in [3] it was 77.5%; in [4] it was 7.23%; in experiment [5], 46.1%; in experiment [6], 67.2%. Moreover, the inhibition in [7] is 85.5%; in experiment [8] it was 75.2%; in experiment [9] it was 94.1%; in experiment [10], 60.3%.

Turning to `NC(=O)c1sc(-n2cnc3ccccc32)cc1OCc1ccccc1Br`, the inhibition in experiment [1] was determined as 7.28%; in experiment [2], 6.48%; in [3], 15.4%; in [4] it was 4.15%; in experiment [5], 6.85%; in experiment [6] it was 2.52%. Also, the inhibition was 5.25% in [7], 5.2% in experiment [8], 9.55% in experiment [9] and 4.3% in [10].

In the case of `COc1cc2ncnc(Nc3ccc4c(cnn4Cc4ccccc4)c3)c2cc1OC`, the inhibition worked out at 2.89% in experiment [1]; 9.97% in [2]; 36.9% in experiment [3]; 4% in [4]; 7.42% in [5]; 4.73% in experiment [6]. For the same molecule, the inhibition in experiment [7] was determined as 17%; in [8] it was 6.36%; in experiment [9] it was 23.3%; in [10], 3.39%.

For `NS(=O)(=O)c1ccc(N/N=C2\C(=O)Nc3ccc(Cl)cc32)cc1`, the inhibition in [1] is 12.6%; in [2], 13.1%; in [3], 40.6%; in [4] it was 4.17%; in experiment [5], 13.1%; in [6] it was 11.4%. In addition, the inhibition in experiment [7] amounted to 62.9%; in [8] it was 17.2%; in [9], 47%; in experiment [10], 11.1%.

For the molecule `c1ccc(Nc2ncc(-c3ccccc3)o2)cc1`, the inhibition in [1] came to 4.33%; in experiment [2], 9.48%; in experiment [3], 30.3%; in experiment [4] it was 3.2%; in experiment [5], 7.2%; in experiment [6] it was 6.18%. For the same molecule, the inhibition was 36.6% in [7], 20% in experiment [8], 45.7% in [9] and 10.8% in [10].

`COc1cccc(-n2nc(C)c3c(N/N=C(\C)c4ccncc4)ncnc32)c1`: the inhibition in [1] is 0.36%; in [2] it was 1.29%; in [3], 7.93%; in experiment [4], -0.18%; in experiment [5], 1.8%; in experiment [6], 1.42%. The inhibition in experiment [7] turned out to be 4.43%; in experiment [8], 0.1%; in [9], 0.01%; in [10], 3.11%.

For `COc1cc2ncn(-c3cc(OCc4ccccc4S(C)(=O)=O)c(C#N)s3)c2cc1OC`, the inhibition in experiment [1] was found to be 50.6%; in experiment [2], 59.9%; in [3], 81.6%; in experiment [4] it was 47.5%; in experiment [5], 88%; in experiment [6], 7.95%. The inhibition in experiment [7] stood at 36.1%; in [8], 47.3%; in experiment [9], 87.8%; in experiment [10] it was 45.3%.

Consider `CS(=O)(=O)CCNCc1nc(-c2ccc3ncnc(Nc4ccc(OCc5cccc(C(F)(F)F)c5)cc4)c3c2)cs1`, for which the inhibition in [1] is 5.88%; in experiment [2], 5.06%; in experiment [3], 13.7%; in experiment [4], -0.28%; in experiment [5] it was 1.79%; in experiment [6] it was 5.99%. Besides, the inhibition was found to be 15.7% in experiment [7], 4.8% in experiment [8], 20.4% in experiment [9] and 6.68% in experiment [10].

In the case of `COc1cccc(-n2ncc3c(N/N=C/c4ccc(C)cc4)ncnc32)c1`, the inhibition in experiment [1] came to 13%; in [2], 8.78%; in experiment [3], 23.2%; in experiment [4], 6.24%; in experiment [5], 24.4%; in experiment [6] it was 4.6%. Also, the inhibition was determined as 17.1% in experiment [7], 7.1% in [8], 25.9% in experiment [9] and 7.34% in [10].

Consider `O=C(Nc1ccc(Oc2ccc3[nH]c(NC(=O)c4ccco4)nc3c2)cc1)Nc1cc(C(F)(F)F)ccc1F`, for which the inhibition amounted to 83.5% in experiment [1]; 68% in experiment [2]; 85% in experiment [3]; 4.64% in experiment [4]; 31% in experiment [5]; 43.8% in experiment [6]. The inhibition came out at 95.8% in experiment [7], 73.2% in experiment [8], 95.4% in experiment [9] and 12.1% in experiment [10].
